This is an account of results in PubChem BioAssay (NCI).

A short description of assay [1]: NCI Yeast Anticancer Drug Screen. Data for the rad50 strain (AID 155).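 Note: 0% = growth of vehicle-only cultures of the same strain.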 To be noted: S. cerevisiae rad50 strain growth inhibition, stronger effect = higher value. Summed up: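 Cells are treated with compound, grown, and their growth is then scored against vehicle-only cultures of the same repair-deficient yeast strain.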
Assay [2] is described as follows: NCI Yeast Anticancer Drug Screen. Data for the mec2-1 strain (AID 157). The note with it: S. cerevisiae mec2-1 strain, stronger effect = higher value. A digest of the protocol:
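Mutant yeast (mec2-1) grown with compound; growth inhibition relative to vehicle control reported.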

Assay [3] is described as follows: NCI Yeast Anticancer Drug Screen. Data for the sgs1 mgt1 strain (AID 161).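 Note: 0% = growth of cultures given vehicle only.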 To be noted: S. cerevisiae sgs1 mgt1 strain, stronger effect = higher value. Summed up: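 This yeast growth screen uses a strain with defined DNA-repair lesions; compound-treated growth is compared with vehicle-treated growth.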
A short description of assay [4]: NCI Yeast Anticancer Drug Screen. Data for the cln2 rad14 strain (AID 165).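 Note: 0% = growth equal to vehicle treated cultures.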 The note with it: S. cerevisiae cln2 rad14 strain, stronger effect = higher value. A digest of the protocol:
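Readout is yeast growth inhibition versus vehicle-treated controls, using a strain with cln2 and rad14 alterations exposed to compound.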

Assay [5] can be described thus: NCI Yeast Anticancer Drug Screen. Data for the bub3 strain (AID 167). To be noted: S. cerevisiae bub3 mutant strain, stronger effect = higher value. Summed up:
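Part of a panel of yeast mutants defective in DNA damage repair or cell cycle regulation. Each strain is grown with compound, and inhibition is calculated relative to solvent-treated cultures.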

The nature of assay [6]: NCI Yeast Anticancer Drug Screen. Data for the mlh1 rad18 strain (AID 175). The note with it: S. cerevisiae mlh1 rad18 strain growth inhibition, stronger effect = higher value. Summed up: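 Genetically defined yeast (DNA repair-deficient) exposed to compounds; growth inhibition determined relative to vehicle.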
The mark [7] stands for this setting: at 5.0 µM (retest, dose inferred, filed as 0.5).
Setting [8] is: at 50.0 µM (retest, dose inferred, filed as 5.0).

Each structure is given as a SMILES string. About 79,000 compounds went through this panel and 15% of them were active in at least one assay; those are over-represented in the sample as a whole. Values without a mark were called inactive. Activity calls are given as the source filed them. Cut-off read from the data, not from the text of the source: active = growth inhibition above about 70%; inactive = the rest.

With `CC12CCCCC1C(=O)C2(Cl)Cl` (configuration not stated), the growth inhibition was -1% in assay [1] (setting [7]); 11% in assay [1] (setting [8]); 11.8% in assay [1] (at 50.0 µM); 1% in assay [2] (setting [7]); 17% in assay [2] (setting [8]); -2.45% in assay [2] (at 50.0 µM). Also, the growth inhibition in assay [3] (setting [7]) was -1%; in assay [3] (setting [8]) it was 48%; in assay [3] (at 50.0 µM), 43%; in assay [4] (setting [7]), -1%; in assay [4] (setting [8]), -4%; in assay [4] (at 50.0 µM), 1.65%. Besides, the growth inhibition in assay [5] (setting [7]) was 3%; in assay [5] (setting [8]), 13%; in assay [5] (at 50.0 µM) it was -3.55%; in assay [6] (setting [7]), 1%; in assay [6] (setting [8]) it was 37%; in assay [6] (at 50.0 µM) it was 27.4%.
Take `COc1ccc([As](O[As](c2ccc(OC)cc2)c2ccc(OC)cc2)c2ccc(OC)cc2)cc1`: the growth inhibition in assay [1] (setting [7]) is 99% (active); in assay [1] (setting [8]), 99% (active); in assay [1] (at 50.0 µM), 99.2% (active); in assay [2] (setting [7]), 100% (active); in assay [2] (setting [8]) it was 100% (active); in assay [2] (at 50.0 µM), 99.6% (active). In addition, the growth inhibition in assay [3] (setting [7]) was 100% (active); in assay [3] (setting [8]), 100% (active); in assay [3] (at 50.0 µM), 99.5% (active); in assay [4] (setting [7]) it was 99% (active); in assay [4] (setting [8]), 99% (active); in assay [4] (at 50.0 µM), 99.4% (active). The growth inhibition in assay [5] (setting [7]) is 99% (active); in assay [5] (setting [8]), 99% (active); in assay [5] (at 50.0 µM), 99.4% (active); in assay [6] (setting [7]), 99% (active); in assay [6] (setting [8]), 99% (active); in assay [6] (at 50.0 µM), 99.5% (active).
For the compound `CNP(=O)(Oc1cc(Cl)c(Cl)cc1Cl)N1CCN(c2ccccc2)CC1` (configuration not stated), the growth inhibition is 12% in assay [1] (setting [7]); 81% (active) in assay [1] (setting [8]); 98.8% (active) in assay [1] (at 50.0 µM); 36% in assay [2] (setting [7]); 48% in assay [2] (setting [8]); 98% (active) in assay [2] (at 50.0 µM). Besides, the growth inhibition in assay [3] (setting [7]) is 8%; in assay [3] (setting [8]), 72% (active); in assay [3] (at 50.0 µM), 98% (active); in assay [4] (setting [7]) it was 25%; in assay [4] (setting [8]), 53%; in assay [4] (at 50.0 µM) it was 97.8% (active). Also, the growth inhibition in assay [5] (setting [7]) is 11%; in assay [5] (setting [8]), 86% (active); in assay [5] (at 50.0 µM), 97.5% (active); in assay [6] (setting [7]), -5%; in assay [6] (setting [8]), 91% (active); in assay [6] (at 50.0 µM) it was 97.4% (active).
Regarding `CCN1CCC(O)(c2ccc(O)cc2)C(C(=O)c2ccc(O)cc2)C1` (configuration not stated), the growth inhibition in assay [1] (setting [7]) was -9%; in assay [1] (setting [8]) it was -9%; in assay [1] (at 50.0 µM) it was 72% (active); in assay [2] (setting [7]), -9%; in assay [2] (setting [8]) it was 8%; in assay [2] (at 50.0 µM), 82.6% (active). Moreover, the growth inhibition was 6% in assay [3] (setting [7]); 13% in assay [3] (setting [8]); 91.3% (active) in assay [3] (at 50.0 µM); 18% in assay [4] (setting [7]); 21% in assay [4] (setting [8]); 7.1% in assay [4] (at 50.0 µM). In addition, the growth inhibition is -9% in assay [5] (setting [7]); 19% in assay [5] (setting [8]); 13.3% in assay [5] (at 50.0 µM); 1% in assay [6] (setting [7]); 29% in assay [6] (setting [8]); 86.7% (active) in assay [6] (at 50.0 µM).
On to `N#CCC[CH2][Sn]([Br])([Br])[c]1ccccc1`, for which the growth inhibition in assay [1] (setting [7]) was 3%; in assay [1] (setting [8]), 72% (active); in assay [1] (at 50.0 µM), 43.9%; in assay [2] (setting [7]), 23%; in assay [2] (setting [8]), 22%; in assay [2] (at 50.0 µM) it was 80.1% (active). In addition, the growth inhibition in assay [3] (setting [7]) was 49%; in assay [3] (setting [8]) it was 49%; in assay [3] (at 50.0 µM), 6%; in assay [4] (setting [7]), 2%; in assay [4] (setting [8]), 11%; in assay [4] (at 50.0 µM) it was 34.5%. Moreover, the growth inhibition in assay [5] (setting [7]) was -6%; in assay [5] (setting [8]), 18%; in assay [5] (at 50.0 µM) it was 89.4% (active); in assay [6] (setting [7]) it was 8%; in assay [6] (setting [8]), 58%; in assay [6] (at 50.0 µM), 36.5%.
Consider `[N-]=[N+]=NC1(N=[N+]=[N-])C(=O)NN=C(c2ccccc2)C1=O` (configuration not stated), for which the growth inhibition in assay [1] (setting [7]) was -12%; in assay [1] (setting [8]) it was 87% (active); in assay [1] (at 50.0 µM), 84% (active); in assay [2] (setting [7]), 15%; in assay [2] (setting [8]), 91% (active); in assay [2] (at 50.0 µM) it was 91.2% (active). In addition, the growth inhibition is 4% in assay [3] (setting [7]); 83% (active) in assay [3] (setting [8]); 88% (active) in assay [3] (at 50.0 µM); 23% in assay [4] (setting [7]); 87% (active) in assay [4] (setting [8]); 86.8% (active) in assay [4] (at 50.0 µM). The growth inhibition in assay [5] (setting [7]) was -3%; in assay [5] (setting [8]) it was 97% (active); in assay [5] (at 50.0 µM), 89.7% (active); in assay [6] (setting [7]), 31%; in assay [6] (setting [8]), 97% (active); in assay [6] (at 50.0 µM), 79.7% (active).
`COC1CCCC2OC3(OC)C(OC)CCCC3OC12OC` (configuration not stated): the growth inhibition was 3% in assay [1] (setting [7]); -4% in assay [1] (setting [8]); 12.2% in assay [1] (at 50.0 µM); -1% in assay [2] (setting [7]); -3% in assay [2] (setting [8]); 14.7% in assay [2] (at 50.0 µM). For the same compound, the growth inhibition in assay [3] (setting [7]) is 2%; in assay [3] (setting [8]), -2%; in assay [3] (at 50.0 µM) it was 10.2%; in assay [4] (setting [7]), 5%; in assay [4] (setting [8]), -39%; in assay [4] (at 50.0 µM), 40.9%. The growth inhibition was 3% in assay [5] (setting [7]); 9% in assay [5] (setting [8]); 27.2% in assay [5] (at 50.0 µM); -1% in assay [6] (setting [7]); -11% in assay [6] (setting [8]); 7.85% in assay [6] (at 50.0 µM).
Take `[Se]C1=NCCN1`: the growth inhibition was 6% in assay [1] (setting [7]); 53% in assay [1] (setting [8]); 94.6% (active) in assay [1] (at 50.0 µM); 7% in assay [2] (setting [7]); 34% in assay [2] (setting [8]); 92.3% (active) in assay [2] (at 50.0 µM). Also, the growth inhibition is 3% in assay [3] (setting [7]); 39% in assay [3] (setting [8]); 95.6% (active) in assay [3] (at 50.0 µM); 6% in assay [4] (setting [7]); 48% in assay [4] (setting [8]); 77.8% (active) in assay [4] (at 50.0 µM). The growth inhibition in assay [5] (setting [7]) is 4%; in assay [5] (setting [8]), 96% (active); in assay [5] (at 50.0 µM), 84% (active); in assay [6] (setting [7]), 6%; in assay [6] (setting [8]) it was 89% (active); in assay [6] (at 50.0 µM), 92.2% (active).
`C(#C[PH+](c1ccccc1)c1ccccc1)c1ccccc1.C(#C[PH+](c1ccccc1)c1ccccc1)c1ccccc1.C(#C[PH+](c1ccccc1)c1ccccc1)c1ccccc1.[C-]#[O+].[C-]#[O+].[C-]#[O+].[Cr]`: the growth inhibition was 29% in assay [1] (setting [7]); 35% in assay [1] (setting [8]); 83.2% (active) in assay [1] (at 50.0 µM); 31% in assay [2] (setting [7]); 27% in assay [2] (setting [8]); 87% (active) in assay [2] (at 50.0 µM). Besides, the growth inhibition in assay [3] (setting [7]) was 14%; in assay [3] (setting [8]), 17%; in assay [3] (at 50.0 µM), 86.8% (active); in assay [4] (setting [7]), 31%; in assay [4] (setting [8]), 39%; in assay [4] (at 50.0 µM), 84.5% (active). The growth inhibition in assay [5] (setting [7]) is 44%; in assay [5] (setting [8]) it was 39%; in assay [5] (at 50.0 µM), 88.2% (active); in assay [6] (setting [7]) it was 0%; in assay [6] (setting [8]), 37%; in assay [6] (at 50.0 µM), 82.5% (active).
